Laboratory results reported in PubChem BioAssay (NCI).
Compounds without any hit were thinned out: in the full panel of roughly 79,000, 15% have a hit. Values without a mark were called inactive. Calls of active or inactive are those of the source. Rule as the data show it: active = growth inhibition above about 70%; inactive = the rest.

What was measured:
[1] = NCI Yeast Anticancer Drug Screen. Data for the rad50 strain (AID 155);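 also: 0% = growth of vehicle-only cultures of the same strain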; conditions: S. cerevisiae rad50 strain growth inhibition, stronger effect = higher value
Method in brief: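 Relative growth inhibition (compound vs vehicle) was measured in yeast with a defined repair-gene alteration.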

[2] = NCI Yeast Anticancer Drug Screen. Data for the mec2-1 strain (AID 157); conditions: S. cerevisiae mec2-1 strain, stronger effect = higher value
Method in brief: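 Using mec2-1 yeast: add compound, measure growth, express inhibition versus vehicle-treated cultures.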

[3] = NCI Yeast Anticancer Drug Screen. Data for the sgs1 mgt1 strain (AID 161);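 also: 0% = growth of cultures given vehicle only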; conditions: S. cerevisiae sgs1 mgt1 strain, stronger effect = higher value
Method in brief: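 Compounds are added to genetically altered yeast, and growth is compared with cultures given vehicle alone to give percent inhibition.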

[4] = NCI Yeast Anticancer Drug Screen. Data for the cln2 rad14 strain (AID 165);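 also: 0% = growth equal to vehicle treated cultures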; conditions: S. cerevisiae cln2 rad14 strain, stronger effect = higher value
Method in brief: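 Yeast strain cln2 rad14, bearing defects in cell cycle control and DNA repair, serves as the test system; values reflect growth inhibition compared with vehicle.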

[5] = NCI Yeast Anticancer Drug Screen. Data for the bub3 strain (AID 167); conditions: S. cerevisiae bub3 mutant strain, stronger effect = higher value
Method in brief: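 Screening used yeast with an engineered genetic alteration affecting cell cycle control. Compound-exposed cultures were compared with vehicle cultures, and reduced growth was taken as inhibition.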

[6] = NCI Yeast Anticancer Drug Screen. Data for the mlh1 rad18 strain (AID 175); conditions: S. cerevisiae mlh1 rad18 strain growth inhibition, stronger effect = higher value
Method in brief: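 Steps: expose repair-defective yeast to compound; measure growth; express inhibition against vehicle-treated controls.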

[7] = at 5.0 µM (retest, dose inferred, filed as 0.5)
[8] = at 50.0 µM (retest, dose inferred, filed as 5.0)

Row | SMILES | growth inhibition [1, 7] | growth inhibition [1, 8] | growth inhibition ([1]; at 50.0 µM) | growth inhibition [2, 7] | growth inhibition [2, 8] | growth inhibition ([2]; at 50.0 µM) | growth inhibition [3, 7] | growth inhibition [3, 8] | growth inhibition ([3]; at 50.0 µM) | growth inhibition [4, 7] | growth inhibition [4, 8] | growth inhibition ([4]; at 50.0 µM) | growth inhibition [5, 7] | growth inhibition [5, 8] | growth inhibition ([5]; at 50.0 µM) | growth inhibition [6, 7] | growth inhibition [6, 8] | growth inhibition ([6]; at 50.0 µM)
1 | COc1ccc2nc3cc(Cl)ccc3c(NCCNCCCNC(=O)c3cc(-c4ccccc4)nc4ccccc34)c2c1 | -14% | 98% (active) | 96.3% (active) | -1% | 87% (active) | 93.9% (active) | -5% | 69% | 95.2% (active) | 30% | 98% (active) | 97.5% (active) | -15% | 97% (active) | 94.2% (active) | -11% | 98% (active) | 98.2% (active)
2 | CC(C)(C)N/N=C(\C(=O)NC1=C(Cl)C(=O)c2ccccc2C1=O)C1C=CCS1(=O)=O (configuration not stated) | 7% | 89% (active) | 90.2% (active) | -10% | 65% | 72.3% (active) | -4% | 86% (active) | 68.4% | -26% | 48% | 31.3% | 0% | 92% (active) | 84% (active) | 15% | 81% (active) | 61.5%
3 | NNc1cc([N+](=O)[O-])ccc1Cl | 5% | 93% (active) | 88.5% (active) | 6% | 68% | 91.2% (active) | -8% | 84% (active) | 90.8% (active) | 4% | 38% | 68% | 24% | 94% (active) | 95.1% (active) | -20% | 95% (active) | 98.5% (active)
4 | CC(CO)[C@H]1OC(=O)C=C2[C@@]13O[C@@H]3[C@H]1OC(=O)[C@@]3(C)[C@H]4O[C@H]4C[C@@]2(C)[C@@H]13 (some centres not stated) | 51% | 98% (active) | 89.8% (active) | 47% | 99% (active) | 91% (active) | 58% | 97% (active) | 88.2% (active) | 59% | 98% (active) | 89.5% (active) | 66% | 98% (active) | 88.8% (active) | 61% | 97% (active) | 89.8% (active)
5 | Cc1ccc(C)c(N2C(=O)C(=O)C(c3nc4ccccc4o3)C(=O)C2=O)c1 | 38% | 98% (active) | 99% (active) | 18% | 99% (active) | 99.3% (active) | 30% | 98% (active) | 96.3% (active) | 30% | 99% (active) | 99% (active) | 13% | 98% (active) | 99.3% (active) | 15% | 98% (active) | 98.8% (active)
6 | CC(C)(C)NC1=NC(C(F)(F)F)(C(F)(F)F)NC(=O)N1 | -19% | 91% (active) | 38.9% | -20% | 93% (active) | 40.8% | -52% | 88% (active) | 33.9% | -21% | 72% (active) | 21.3% | -56% | 95% (active) | 70.5% (active) | -22% | 92% (active) | 12.4%
7 | Nc1ccc2nc3c(nc2c1)C(=O)c1ccccc1-3 | 47% | 93% (active) | 85.5% (active) | 10% | 93% (active) | 86.5% (active) | 19% | 88% (active) | 85% (active) | 32% | 90% (active) | 83% (active) | 15% | 94% (active) | 87.6% (active) | 21% | 93% (active) | 89.5% (active)
8 | CCOC(=O)/C(Cl)=C(\OCC)C(=O)OCC | 14% | 10% | -6.4% | 6% | 13% | 12.3% | 2% | 19% | 20% | -5% | 19% | 44.9% | -1% | 8% | 26.4% | 12% | 22% | 21.1%
9 | COc1cc(C2=N/C(=C\c3ccccc3O)C(=O)O2)cc(OC)c1OC | -23% | -22% | -9.9% | -8% | -21% | -27.1% | -15% | -6% | 4.05% | 0% | 2% | 8.7% | -20% | -23% | 10.8% | -43% | -47% | 0.65%
10 | COc1ccc(C(=O)C(CCC(=O)/C=C/c2ccccc2)S(C)(=O)=O)cc1 (configuration not stated) | 8% | 10% | 9.25% | -12% | 15% | 3.5% | 5% | 13% | 17.2% | 2% | -8% | 39.9% | -7% | 6% | 0.7% | 0% | -5% | 2.4%
11 | Nc1nc2c(ccc3ccccc32)s1 | -3% | 36% | 66% | -17% | 37% | 50.6% | 6% | 54% | 67.5% | 14% | 33% | 61.2% | -22% | 52% | 56.9% | 1% | 72% (active) | 57.6%
12 | C/C(=N/Nc1ccc([N+](=O)[O-])cc1[N+](=O)[O-])C1=CCC(C(C)(C)C)CC1 (configuration not stated) | 7% | 2% | -6.7% | -4% | -11% | -32.5% | -5% | 27% | -7.05% | 4% | -1% | 38.8% | -3% | -1% | -11.6% | -7% | -6% | 11.8%
13 | C/C(=N/O)c1cc([N+](=O)[O-])c(O)cc1O | -27% | 70% (active) | 86.7% (active) | -10% | 76% (active) | 84.9% (active) | -15% | 80% (active) | 89.2% (active) | -6% | 44% | 61.1% | -35% | 76% (active) | 86.5% (active) | -16% | 80% (active) | 85.8% (active)
14 | CCCCCCCCSCc1ccc(N)cc1 | 23% | 97% (active) | 89.7% (active) | 12% | 98% (active) | 91.4% (active) | 37% | 98% (active) | 90.5% (active) | 39% | 98% (active) | 89.5% (active) | 51% | 98% (active) | 89% (active) | 20% | 97% (active) | 89.6% (active)
15 | O=C(CBr)c1ccc2cc(Br)c3ccccc3c2c1 | 55% | 94% (active) | 64% | 84% (active) | 96% (active) | 44% | 98% (active) | 95% (active) | 68.5% | 16% | 92% (active) | 46.1% | 81% (active) | 94% (active) | 41.1% | 83% (active) | 95% (active) | 61%
16 | Cc1ccc(S(=O)(=O)NC(=O)CC2CCCCC2)cc1 | 14% | 89% (active) | 91.2% (active) | 9% | 93% (active) | 76.5% (active) | -9% | 94% (active) | 79.1% (active) | -4% | 91% (active) | 76.7% (active) | 17% | 94% (active) | 79% (active) | 22% | 96% (active) | 91.5% (active)
17 | Cc1[nH]nc(-c2ccon2)c1N=O | 12% | 61% | 68.7% | -28% | 66% | 28.8% | 16% | 80% (active) | -1.75% | 22% | 48% | 4.65% | 56% | 90% (active) | 78.7% (active) | 64% | 93% (active) | 58.4%
18 | N#[N+]c1ccc2c(S(=O)(=O)Oc3ccc(C(=O)c4ccccc4)c(OS(=O)(=O)c4cccc5c([O-])c([N+]#N)ccc45)c3)cccc2c1[O-] | -10% | 46% | 82.5% (active) | -7% | 33% | 85.3% (active) | 1% | 59% | 77.2% (active) | 36% | 45% | 84% (active) | -3% | 31% | 77.1% (active) | -13% | 4% | 72.7% (active)
19 | O=[N+]([O-])c1ccc2c(c1)OCO2 | 0% | 22% | 68.2% | 1% | 4% | 8% | -2% | 3% | 69.7% | 1% | 0% | 6.95% | 0% | 3% | 37% | -4% | 5% | 67.7%
